CD11b adhes enh – enhancers of human CD11b/CD18 binding to fibrinogen; AID 1499; K562 CD11b/CD18 adhesion to fibrinogen, ATPlite luminescence; 93,000 tested, 0.07% active; P05107+P11215; activation, % at 10 µM;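 active = 10 µM primary screen giving 50% or more activity, confirmed by 40% or more on retest at that dose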
MRP reversal – reverses drug resistance mediated by MRP. differential viability (reversal), % at 10 µM. H69AR cells + 2 uM doxorubicin, CellTiter-Glo, 72 h. 85,000 tested, 0.04% active. AID 602;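 active = viability drop by adding the cancer drug above about 55%, with treated viability meeting a 40% cutoff, limit read from the data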;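 also: larger differential means the compound sensitizes cells more to doxorubicin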
MRP1 act – activators of MRP-1 | H69AR cells + doxorubicin, viability rescue, CellTiter-Glo | viability increase, % at 10 µM | 140,000 tested, 0.61% active;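 active = viability gain under doxorubicin at or above a set limit, the compound median plus 3 SD, cut at about 4.7% in these data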;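 also: MRP-1 overexpressing cells given doxorubicin 25 µM after compound pretreatment; 18-22 h compound pretreatment then 72 h with doxorubicin before readout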
Mac1 fbg inh – blocks human CD11b/CD18 adhesion to fibrinogen. P05107+P11215. K562 CD11b/CD18 adhesion to fibrinogen, ATPlite luminescence; Mn2+ added to activate the integrin. inhibition, % at 10 µM. 93,000 tested, 0.54% active. AID 1497;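 active = primary inhibition of 50% or more at 10 µM, then 40% or more on retest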
Pyk2 oligo antag – antagonists of human Pyk2 oligomerization; Q293 cells, Pyk2 FERM NanoBiT luminescence; hits give low values; Q14289; AID 1347419; z-score (the deposit names both 25 µM and 10 µM); 99,000 tested, 0.83% active;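 active = Z-score of -3 or lower, scaled per plate to the spread of control and sample wells; inactive = z-score above -3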;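 also: negative z-score means lost luminescence so less FERM oligomerization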
Cav32 inh – human Cav3.2 channel inhibition, primary screen; B-score at 10 µM; 100,000 tested, 4% active; Cav3.2-expressing cells, Fluo-4 calcium fluorescence FDSS; hits give low values; O95180;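 active = single-dose well whose peak fluorescence ratio is a statistical outlier from its plate by either plate-standardised score or position-corrected B-score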
Hits are given with their value. Most compounds without a hit are left out; they make up all but 4.1% or so of the library.

`O=S(=O)(c1ccc(OCc2nc3ccccc3s2)c(Cl)c1)N1CCOCC1` gave CD11b adhes enh inactive, MRP1 act inactive, Mac1 fbg inh inactive, Pyk2 oligo antag inactive and Cav32 inh inactive.
`Cc1cccc(Oc2coc3cc(OC(=O)c4cncc(Br)c4)ccc3c2=O)c1` gave MRP1 act inactive.
CCN(CC)S(=O)(=O)c1cc(C(=O)OCC(=O)Nc2c(F)cccc2F)ccc1F was read as MRP1 act inactive.
Screening COc1ccc(NC(=O)c2cccc(S(=O)(=O)Nc3ccc(Br)cc3)c2)cn1 returned CD11b adhes enh inactive, MRP1 act inactive and Mac1 fbg inh 103.
Screening CCCc1c(O)nc(SCCN(CCC)CCC)[nH]c1=O returned CD11b adhes enh inactive, MRP reversal inactive, MRP1 act inactive, Mac1 fbg inh inactive, Pyk2 oligo antag inactive and Cav32 inh inactive.
For Nc1[nH]n2c(=O)c3c(nc2c1N=Nc1ccccc1)CCCC3 the results were CD11b adhes enh inactive, MRP1 act inactive, Mac1 fbg inh inactive, Pyk2 oligo antag inactive and Cav32 inh -9.6.
For O=C(CSc1nc2ccc(NC(=O)CSc3nnnn3Cc3ccccc3)cc2s1)Nc1ccccc1 the results were MRP reversal inactive, MRP1 act inactive, Pyk2 oligo antag inactive and Cav32 inh inactive.
For COc1nc(Nc2ccc([N+](=O)[O-])cc2)nc(NC(C)C)n1 the results were MRP1 act inactive and Pyk2 oligo antag inactive.
`CCCCCN(CCCCC)C(=O)C(CCC(=O)O)NC(=O)c1ccc(Cl)c(Cl)c1` (stereo unspecified) gave Cav32 inh -8.5.
Screening Cc1nc2c(-c3ccc(F)cc3)c(C)nn2c(C)c1CCC(=O)N1CCC(Cc2ccccc2)CC1 returned CD11b adhes enh inactive, MRP reversal inactive, MRP1 act inactive, Mac1 fbg inh inactive and Cav32 inh -6.2.
`Cn1cc(SCC(=O)Nc2ccc3c(c2)OCO3)c2ccccc21` gave CD11b adhes enh inactive, MRP reversal inactive, MRP1 act inactive, Mac1 fbg inh inactive and Cav32 inh inactive.
`CCOC(=O)N1CCC(n2c(SCC(=O)NCCC3=CCCCC3)nc3ccccc3c2=O)CC1` gave CD11b adhes enh inactive, MRP reversal inactive, MRP1 act inactive, Mac1 fbg inh inactive, Pyk2 oligo antag inactive and Cav32 inh -5.1.
Screening Cc1ccc2cc(CN(Cc3ccco3)C(=O)NC3CCCCC3)c(=O)[nH]c2c1C returned MRP reversal inactive, MRP1 act inactive, Pyk2 oligo antag inactive and Cav32 inh -4.36.
COC(=O)C1=C(C(=O)OC)[C@@H]2N(Cc3ccccc3)c3ccccc3[C@@]23C[C@@H](C(=O)OC)N(C(=O)c2cccs2)C3=N1 was read as Cav32 inh inactive.
For CC(C)(C)c1ccc(S(=O)(=O)NCCOCC(F)(F)C(F)F)cc1 the results were CD11b adhes enh inactive, MRP reversal inactive, MRP1 act inactive, Mac1 fbg inh inactive, Pyk2 oligo antag inactive and Cav32 inh -3.8.
CCSc1ncnc2c1sc1nc3c(cc12)COC(C)(C)C3 was read as CD11b adhes enh inactive, MRP1 act inactive and Mac1 fbg inh inactive.
Cc1occc1-c1nnc(SCC(=O)c2ccc(F)cc2)n1Cc1ccco1 was read as CD11b adhes enh inactive, MRP reversal inactive, MRP1 act inactive, Mac1 fbg inh inactive, Pyk2 oligo antag inactive and Cav32 inh inactive.
`O=C1C2C(C(=O)N1/N=C/c1cc(Br)cc([N+](=O)[O-])c1O)C1C=CC2C12CC2` (stereo unspecified) gave CD11b adhes enh inactive, MRP1 act inactive, Mac1 fbg inh 66, Pyk2 oligo antag inactive and Cav32 inh -6.
CCOC(=O)CSc1nc2ccccc2c(=O)n1CC1CCCC1 was read as MRP reversal inactive, MRP1 act inactive, Pyk2 oligo antag inactive and Cav32 inh -3.5.
COC(=O)C1=C(C)N=C2SC(C)C(=O)N2C1c1cccs1 (stereo unspecified) was read as CD11b adhes enh inactive, MRP reversal inactive, MRP1 act inactive, Mac1 fbg inh inactive, Pyk2 oligo antag inactive and Cav32 inh inactive.
`Cc1ccc(S(=O)(=O)Nc2cc(C(F)(F)F)ccc2N2CCOCC2)c(C)c1` gave MRP1 act inactive.
For CCN(CC)C(=O)c1sc(NC(=O)c2cccnc2)c(C(=O)OC)c1C the results were MRP1 act inactive.
